# Target: GPR137
# Assay: pooled miR-30 sensor sort-seq; sequence = guide strand
# Settings: shRNA
# Note: reference of the scale not given here.
row,Sequence,sensor-assay potency score (higher = more potent)
1,AAGAACTGCAGGCAGACGGGGC,-0.842
2,TCCAGGTAGATGCTAGTGGAGG,-2.54
3,TCACTATGACAGGAGCAGCAAG,-1.58
4,TTGGCCTCCAGGTAGATGCTAG,-0.691
5,TAATCGAAGGTGTCCAGCCGGC,-0.771
6,TCATTCACCAGGTCCGCCTGGT,0.279
7,TAGCTGAGACGCTTGTGCCCAT,-0.72
8,TGGTCAGACACATTGTACCAGC,-1.27
9,TAGAGCAGGACCATGGCGCCAC,-0.353

# Target: GPR172A
# Assay: as above
# Settings: shRNA
row,Sequence,sensor-assay potency score (higher = more potent)
1,TGGAACACGTGATAGATGCTGG,-0.57
2,TTGGTCAGCGCGTTGGTGGCGG,-0.894
3,TTCTGCTGTGGAACACGTGATA,-0.914
4,TTAGGGTCTGGACCAGGGGTGG,-1.64
5,AAGAATGACCGTAAGAAGCGAG,-0.349
6,TCACGTAGGAGAACACGCCAAG,-1.31
7,TGATAGAAGCTGATAGGCCTTA,-0.123
8,TGACATTCGAGGCACAGCATGC,-1.17
9,AAAACGCTCAAGGAAGTCGAGC,-1.04
10,TTGGTGGCTCTTGCAGTGGTGA,-1.5
11,TTCACGTAGGAGAACACGCCAA,-0.595
12,TGACCCAGGAAGAATGACCGTA,-0.348

# Target: GPR173
# Assay: as above
# Settings: shRNA
row,Sequence,sensor-assay potency score (higher = more potent)
1,TTCACCCTTGACCTCGTCCATG,-1.32
2,TTGCCGTAGACAGCATGGGTAG,-1.57
3,TTTCACAAACACTCGCCAGTAG,-0.0654
4,TACTCGAAGAGGAGCAGCTTGC,-1.59
5,AAGGCCACAATCTTGCAGCTGA,0.463
6,AATCAGTCCTAGCAGTACCAGC,-1.44
7,TAAACTTGTAGGTGCCCACGTC,0.745
8,TCACGCACATAATCAGTCCTAG,-0.629
9,TGAAGGTCCATGAAGAGCCGTG,-0.497
10,TAGCGGGTGACGCTGATGCAGA,-1.36
11,ATAAAGGCCACAATCTTGCAGC,-0.595
12,TGCACTGGCTTCATCTTGCGGT,-0.396

# Target: GPR176
# Assay: as above
# Settings: shRNA
row,Sequence,sensor-assay potency score (higher = more potent)
1,TAACACCATGAAGTTTCCGAGC,-1.48
2,TAGAGGACTGAGTAGTACCTGT,-0.351
3,TTGCTGTTTCGGGTCTCTGAGA,-1.55
4,TTGAACACGGTTGTGCGGCAAG,-0.817
5,TTGTCTGGATCAGCTCTTCTGG,-0.703
6,TTTATTGTTTCTGCTCATCTTC,-0.299
7,TTGCTCCAGACTTCCGTGCAGG,-0.956

# Source: the OligoGym collection
